SARS PLpro yeast: inhibitors of SARS-CoV papain-like protease in yeast; 330,000 compounds, 0.19% hits; Potency, µM (top dose mostly 32.9 µM), for inactives: top-dose activity, positive = growth rescue, most hits filed as activators; S. cerevisiae expressing SARS-CoV PLpro, growth rescue; calls by dose curve; note: 0% is about no effect; nearly all actives have a fitted effect of over 55% in size
Sm TGR block: blocks Schistosoma mansoni thioredoxin glutathione reductase. Potency, µM (series often up to 114 µM), inactives show top-dose activity change, negative = inhibition, actives largely listed as inhibitors. Q962Y6. purified TGR, DTNB reduction, TNB absorbance 405 nm. 360,000 compounds, 3% hits; note: % is set by controls: 0 for no effect and ±100 for the full control effect; nearly all actives have a fitted effect of over 60% in size
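First, TGR (20 nM dispensed) and NADPH were mixed with compound. Second, a 15 min room-temperature incubation followed. Third, further NADPH and then DTNB were added to start the reaction. Finally, TNB absorbance was monitored kinetically.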
Pf growth 96h: inhibits malaria parasite growth, 96 h; Potency, µM (series often up to 28.7 µM), for inactives: top-dose activity change, negative = inhibition, actives largely listed as inhibitors; 320,000 compounds, 6.9% hits; P. falciparum luciferase reporter growth, 96 h; note: % is set by controls: 0 for no effect and ±100 for the full control effect
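Luminescence readout: decreased luciferase signal marks inhibited growth of reporter-expressing P. falciparum in infected red cells (2% hematocrit, 0.05% parasitemia final), exposed to compound two generations (96 h, 37 C, 5% CO2).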
Pf growth 48h: P. falciparum growth inhibition at 48 hours (one generation); 310,000 compounds, 5.9% hits; P. falciparum luciferase growth in erythrocytes, 48 h; Potency, µM (top dose mostly 28.7 µM), for the others: at the highest dose activity change, negative = inhibition, usual class: inhibitors; AID 504832; note: % is set by controls: 0 for no effect and ±100 for the full control effect
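In quantitative HTS format, infected erythrocytes bearing luciferase-reporter parasites were treated for a single generation at 37 C. Luminescence after adding detection reagent served as the growth measure.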
An asterisk follows results filed as active; [ ] = remark or other dose. In the library only some 12% were active in any assay of this set; here they are far more common. Unless noted, calls come from the whole dose curve; as a rule, active = well fitted curve in the direction sought with a large enough effect; inconclusive = small, poorly fitted or top-dose-only effect, or another doubt; inactive = no such curve, though single readings can be large; an effect the other way counts as inactive or inconclusive. Potency is the fitted concentration of half-maximal effect.

For Cc1ccc(-c2cc(C(F)(F)F)nn2-c2ccc(S(N)(=O)=O)cc2)cc1 the results were SARS PLpro yeast -6%, Sm TGR block 1%, Pf growth 96h 5.9µM* and Pf growth 48h 15µM*.
Screening C=CCOc1ccccc1CNCc1cccnc1 returned SARS PLpro yeast 3%, Sm TGR block -6%, Pf growth 96h 32% and Pf growth 48h 1%.
Screening Cc1ccccc1CCNCc1c(C(=O)O)c(C)n(Cc2c(F)cccc2Cl)c1C returned Sm TGR block 3%.
For Cc1ccc(/C=N/NC(=S)N2CCOCC2)cc1 the results were SARS PLpro yeast -17%, Sm TGR block inconclusive, Pf growth 96h inconclusive and Pf growth 48h 2.3µM*.
COc1ccc(C)cc1NC(=O)CCNC(=O)Cn1ccc2ccccc2c1=O was read as SARS PLpro yeast -1%, Sm TGR block 1%, Pf growth 96h inconclusive and Pf growth 48h 19%.
For Cc1ccc(C(=O)Nc2cccc(S(=O)(=O)N(C)c3ccccc3)c2)o1 the results were SARS PLpro yeast -8%, Sm TGR block 1%, Pf growth 96h 13µM* and Pf growth 48h 8.3µM*.
Screening COc1ccc(C2CC23N=C(c2ccccc2)OC3=O)cc1 (stereo unspecified) returned SARS PLpro yeast -29%, Sm TGR block 22µM*, Pf growth 96h 11% and Pf growth 48h -5%.
`CCC12CCCN3CCc4c(n(c5ccccc45)C(O)(C(=O)OC)C1)C32` (stereo unspecified) gave SARS PLpro yeast -2%, Sm TGR block -12%, Pf growth 96h -6% and Pf growth 48h -15%.
Screening COc1ccc(C(C(=O)NC(C)(C)C)N(C(=O)CNC(=O)c2cccs2)c2ccc(C(C)C)cc2)cc1OC (stereo unspecified) returned SARS PLpro yeast 4%, Sm TGR block -21%, Pf growth 96h 8.3µM* and Pf growth 48h 12µM*.
`CCc1ccc(C(=O)NC(Cc2c[nH]c3ccccc23)C(=O)OCC(=O)c2ccc(Br)cc2)cc1` (stereo unspecified) gave Sm TGR block 8%.
`O=C(NCc1noc2ccccc12)N1CCN(c2ccccc2)CC1` gave Sm TGR block 4%.
Screening CCOC(=O)C1CCN(S(=O)(=O)c2cc3c(cc2C)NC(=O)CO3)CC1 returned SARS PLpro yeast 4%, Sm TGR block -3%, Pf growth 96h inconclusive and Pf growth 48h 5%.
Screening CCOc1ccc(OCC(=O)OCn2c(SC)nnc(C)c2=O)cc1 returned SARS PLpro yeast -5%, Sm TGR block 10%, Pf growth 96h 62% and Pf growth 48h 20%.
O=C(CN1CCCC1)NCc1ccccc1 was read as SARS PLpro yeast 2%, Sm TGR block inconclusive, Pf growth 96h 13µM* and Pf growth 48h -162%.
For Cc1ccc(NC(=O)CNC(c2ccccc2)c2ccccc2)c(F)c1 the results were SARS PLpro yeast -7%, Sm TGR block -9%, Pf growth 96h inconclusive and Pf growth 48h -25%.
For Cc1[nH]c2ccc(C(=O)N3CCN(c4cccc(Cl)c4)CC3)cc2c1C the results were SARS PLpro yeast -7%, Sm TGR block 7%, Pf growth 96h 41% and Pf growth 48h 44%.
Screening Cn1cc([C@@H]2C[C@H]3CN(C4CCCC4)C(=O)[C@]34CCCN24)c(-c2ccccc2)n1 returned SARS PLpro yeast -1%, Sm TGR block 0%, Pf growth 96h 5% and Pf growth 48h 5.2µM*.
CCCN(C(=O)c1cc2c(=O)[nH]c3ccc(C)cc3c2s1)c1ccc(CC)cc1 was read as Sm TGR block 6%.
COc1ccc(N2CCN(C3CCN(S(=O)(=O)c4ccc(F)cc4)CC3)CC2)cc1 was read as SARS PLpro yeast -3%, Sm TGR block 2%, Pf growth 96h inconclusive and Pf growth 48h -8%.
`Cc1c(Cl)cccc1NC(=O)CCNC(=O)N1CC(=O)Nc2ccccc21` gave SARS PLpro yeast 4%, Sm TGR block -13%, Pf growth 96h 3% and Pf growth 48h 0%.
`N=c1c2c(ncn1CCCO)Oc1ccc3ccccc3c1C2c1ccccc1` (stereo unspecified) gave SARS PLpro yeast -1%, Sm TGR block 6%, Pf growth 96h inconclusive and Pf growth 48h inconclusive.
Screening Cc1ccc(Cl)cc1N1CCN(C(CC(C)C)c2nnnn2CC2CCCO2)CC1 (stereo unspecified) returned SARS PLpro yeast -7%, Sm TGR block 5%, Pf growth 96h 0% and Pf growth 48h inconclusive.
`OCCC1CN(Cc2nc3c(s2)CCCC3)CCN1CCc1ccccc1` (stereo unspecified) gave SARS PLpro yeast 1%, Sm TGR block -13%, Pf growth 96h inconclusive and Pf growth 48h inconclusive.
Screening N=c1n(CCN2CCOCC2)c2ccccc2n1CC(=O)c1ccc(Cl)c(Cl)c1 returned SARS PLpro yeast -25%, Sm TGR block 9%, Pf growth 96h 0.47µM* and Pf growth 48h 12µM*.
Screening COc1cc(C2NC(=O)CCC2[N+](=O)[O-])cc(OC)c1OC (stereo unspecified) returned SARS PLpro yeast 2%, Sm TGR block 0%, Pf growth 96h -6% and Pf growth 48h -20%.
CCCCNC(=O)CSc1nc2ccccc2nc1Cc1ccc(Cl)cc1 was read as Sm TGR block -1%.
For COc1ccc(-c2c(C#Cc3ccsc3)c3cc(-c4ccc5[nH]ccc5c4)ccc3n2C)cc1 the results were SARS PLpro yeast 3%, Sm TGR block -19%, Pf growth 96h inconclusive and Pf growth 48h inconclusive.
For COc1ccc(S(=O)(=O)N2CCC(C(=O)Nc3cc(Cl)ccc3N3CCOCC3)CC2)cc1OC the results were SARS PLpro yeast 2%, Sm TGR block 4%, Pf growth 96h inconclusive and Pf growth 48h inconclusive.
CC(C)CCNC(=O)C1CCCN(S(=O)(=O)c2ccc3c(c2)CC(C)N3C(=O)C2CC2)C1 (stereo unspecified) was read as SARS PLpro yeast -5%, Sm TGR block 4%, Pf growth 96h -31% and Pf growth 48h 0%.
CCCOC(=O)c1c(NC(=O)C2c3ccccc3Oc3ccccc32)sc2c1CCC(C)C2 (stereo unspecified) was read as Sm TGR block -3%.
For O=C1c2ccccc2NC2CCCCC12 (stereo unspecified) the results were SARS PLpro yeast -41%, Sm TGR block -11%, Pf growth 96h 3% and Pf growth 48h 1.9µM*.
Screening COc1ccc(NC(=O)c2cccc3cccnc23)cc1S(N)(=O)=O returned SARS PLpro yeast 6%, Sm TGR block -1%, Pf growth 96h -7% and Pf growth 48h -16%.
For CCN1CCS/C1=C\C=C\C1=[N+](CC)CCS1 the results were SARS PLpro yeast -11%, Sm TGR block -17%, Pf growth 96h 63% and Pf growth 48h 0.93µM*.
For CCOC(=O)CC(NC(=O)c1cccs1)c1ccc(OCC)cc1 (stereo unspecified) the results were SARS PLpro yeast 1%, Sm TGR block 3%, Pf growth 96h 10µM* and Pf growth 48h 6%.
COc1ccccc1CC1CC(=O)N(c2ccccc2)C1=O (stereo unspecified) was read as SARS PLpro yeast -3%, Sm TGR block 4%, Pf growth 96h 9.3µM* and Pf growth 48h -2%.
CC(C)(C)c1ccc(C(=O)O)c(C(=O)c2ccc(C(=O)O)cc2)c1 was read as SARS PLpro yeast 0%, Sm TGR block 15%, Pf growth 96h -6% and Pf growth 48h inconclusive.
`CCCCn1c(N2CCCC2)nc2c1c(=O)[nH]c(=O)n2C` gave SARS PLpro yeast 0%, Sm TGR block -2%, Pf growth 96h -7% and Pf growth 48h -7%.
